Growth data for eight compounds are collected here from the supplement of paper PMC9262897, “Low-cost anti-mycobacterial drug discovery using engineered E. coli” (Nature Communications, 2022).

Common to all, as to assay: growth (OD600 after 10 h); higher = more growth (less inhibition)
Experiment [1] has as its system E. coli TESEC Alr+ wild-type control. Conditions: compound 0.1 mM; raw OD600 reference: median of DMSO wells 0.241, cell-free background 0.041. As for the experimental part: (§1)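 TESEC Mtb Alr E. coli, or the Alr+ wild-type control, in 384-well plates with Prestwick library compounds at 0.1 mM and 1% DMSO, across arabinose induction levels of 1E3 to 1E7 nM. Growth is read as OD600 after 10 h at 37 °C in triplicate biological replicates.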

Experiment [2] deals with E. coli TESEC Mtb Alr. The following applies: compound 0.1 mM. As to the method: as §1
The test system of experiment [3] is E. coli TESEC Mtb Asd. The following applies: compound 0.1 mM. As for the experimental part: (§2)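 TESEC E. coli strains in which the native enzyme is deleted and replaced by arabinose-inducible Mtb Asd, DapB, CysH or TrpD, each grown in its selective medium. Strains were screened against the Prestwick library at 0.1 mM and 1% DMSO in 384-well format at low and high arabinose induction. Growth is read as OD600 after 10 h in triplicate.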

Experiment [4] deals with E. coli TESEC Mtb DapB. Conditions: compound 0.1 mM. As to the method:
as §2

Experiment [5] concerns E. coli TESEC Alr+ wild-type control. Conditions: compound 0.1 mM; raw OD600 reference: median of DMSO wells 0.49, cell-free background 0.052. As for the experimental part: (§3)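 TESEC Mtb Alr E. coli (ΔaraC ΔtolC ΔentC Δalr ΔdadX, arabinose-inducible Mtb Alr) or the Alr+ wild-type control strain, grown in defined M9-fructose medium without D-alanine in 96-well plates with Prestwick library compounds at 0.1 mM and 1% DMSO. Low Alr induction is 0.1 µM arabinose and high induction is 10 mM arabinose.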

Experiment [6] relates to E. coli TESEC Mtb Alr. Conditions: compound 0.1 mM. As to the method: as §3
The source holds these as a separate data set.

[7] abbreviates: arabinose 1000 nM, raw OD600 reference: median of DMSO wells 0.294, cell-free background 0.041.
[8] abbreviates: arabinose 10000 nM, raw OD600 reference: median of DMSO wells 0.264, cell-free background 0.041.
Setting [9] is: arabinose 100000 nM, raw OD600 reference: median of DMSO wells 0.201, cell-free background 0.041.
Where [10] appears, read: arabinose 1000000 nM, raw OD600 reference: median of DMSO wells 0.193, cell-free background 0.041.
The mark [11] stands for this setting: arabinose 10000000 nM, raw OD600 reference: median of DMSO wells 0.146, cell-free background 0.041.
Setting [12] is: arabinose induction (level): High, raw OD600 reference: median of DMSO wells 0.331, cell-free background 0.041.
Where [13] appears, read: arabinose induction (level): Low, raw OD600 reference: median of DMSO wells 0.417, cell-free background 0.041.
Where [14] appears, read: arabinose induction (level): High, raw OD600 reference: median of DMSO wells […], cell-free background 0.041.
The mark [15] stands for this setting: arabinose induction (level): Low, raw OD600 reference: median of DMSO wells 0.227, cell-free background 0.041.
The mark [16] stands for this setting: arabinose 100 nM, raw OD600 reference: median of DMSO wells 0.413, cell-free background 0.052.
Setting [17] is: arabinose 10000000 nM, raw OD600 reference: median of DMSO wells […], cell-free background 0.052.

The structures appear in SMILES notation. Counter-ions that a name gives are not always drawn. ± gives the standard deviation of the averaged measurements.

For the compound `O=c1[nH]cc(F)c(=O)[nH]1` [5-fluorouracil], the growth turned out to be 0.122 ± 0.0069 in experiment [1]; 0.155 ± 0.012 in experiment [2] (setting [7]); 0.148 ± 0.0051 in experiment [2] (setting [8]); 0.0825 ± 0.0014 in experiment [2] (setting [9]); 0.0827 ± 0.0053 in experiment [2] (setting [10]); 0.08963 ± 0.00055 in experiment [2] (setting [11]). Also, the growth in experiment [3] (setting [12]) was 0.193 ± 0.013; in experiment [3] (setting [13]), 0.238 ± 0.015; in experiment [4] (setting [14]) it was 0.151 ± 0.011; in experiment [4] (setting [15]), 0.142 ± 0.013; in experiment [5], 0.556 ± 0.066; in experiment [6] (setting [16]) it was 0.359 ± 0.041. Further, the growth in experiment [6] (setting [17]) is 0.134 ± 0.013.

`OCCOCCN1CCN(C2=Nc3ccccc3Sc3ccccc32)CC1` [Quetiapine hemifumarate]: the growth in experiment [1] worked out at 0.158 ± 0.01; in experiment [2] (setting [7]) it was 0.25 ± 0.0048; in experiment [2] (setting [8]), 0.255 ± 0.0044; in experiment [2] (setting [9]) it was 0.203 ± 0.026; in experiment [2] (setting [10]) it was 0.121 ± 0.0057; in experiment [2] (setting [11]), 0.151 ± 0.0081. In addition, the growth in experiment [3] (setting [12]) turned out to be 0.162 ± 0.024; in experiment [3] (setting [13]), 0.361 ± 0.016; in experiment [4] (setting [14]), 0.174 ± 0.013; in experiment [4] (setting [15]), 0.187 ± 0.021; in experiment [5], 0.486 ± 0.019; in experiment [6] (setting [16]) it was 0.396 ± 0.0062. The growth in experiment [6] (setting [17]) was found to be 0.289 ± 0.0089.

As for `C[C@@H]1C[C@H]2[C@@H]3C[C@H](F)C4=CC(=O)C=C[C@]4(C)[C@@]3(F)[C@@H](O)C[C@]2(C)[C@@]1(O)C(=O)COC(=O)C(C)(C)C` [Flumethasone pivalate], the growth turned out to be 0.207 ± 0.028 in experiment [1]; 0.271 ± 0.028 in experiment [2] (setting [7]); 0.267 ± 0.017 in experiment [2] (setting [8]); 0.209 ± 0.016 in experiment [2] (setting [9]); 0.182 ± 0.022 in experiment [2] (setting [10]); 0.145 ± 0.012 in experiment [2] (setting [11]). Besides, the growth in experiment [3] (setting [12]) stood at 0.256 ± 0.022; in experiment [3] (setting [13]) it was 0.319 ± 0.066; in experiment [4] (setting [14]), 0.2 ± 0.0088; in experiment [4] (setting [15]), 0.239 ± 0.023; in experiment [5] it was 0.521 ± 0.057; in experiment [6] (setting [16]), 0.43 ± 0.025. This compound displayed a growth in experiment [6] (setting [17]) of 0.373 ± 0.025.

Regarding `Cc1cc2c(s1)Nc1ccccc1N=C2N1CCN(C)CC1` [Olanzapine], the growth in experiment [1] turned out to be 0.207 ± 0.0059; in experiment [2] (setting [7]), 0.286 ± 0.014; in experiment [2] (setting [8]), 0.267 ± 0.0071; in experiment [2] (setting [9]), 0.183 ± 0.015; in experiment [2] (setting [10]), 0.158 ± 0.006; in experiment [2] (setting [11]), 0.136 ± 0.0056. The growth in experiment [3] (setting [12]) worked out at 0.305 ± 0.043; in experiment [3] (setting [13]), 0.457 ± 0.018; in experiment [4] (setting [14]), 0.213 ± 0.029; in experiment [4] (setting [15]), 0.249 ± 0.026; in experiment [5], 0.502 ± 0.029; in experiment [6] (setting [16]), 0.403 ± 0.014. The growth in experiment [6] (setting [17]) came to 0.319 ± 0.01.

As for `Nc1nc(NC2CC2)c2ncn([C@H]3C=C[C@@H](CO)C3)c2n1` [Abacavir Sulfate], the growth in experiment [1] was 0.238 ± 0.018; in experiment [2] (setting [7]) it was 0.295 ± 0.024; in experiment [2] (setting [8]), 0.253 ± 0.0039; in experiment [2] (setting [9]) it was 0.182 ± 0.012; in experiment [2] (setting [10]), 0.18 ± 0.0053; in experiment [2] (setting [11]) it was 0.133 ± 0.0075. In addition, the growth in experiment [3] (setting [12]) came out at 0.317 ± 0.022; in experiment [3] (setting [13]), 0.423 ± 0.015; in experiment [4] (setting [14]), 0.183 ± 0.018; in experiment [4] (setting [15]) it was 0.212 ± 0.038; in experiment [5] it was 0.612 ± 0.095; in experiment [6] (setting [16]) it was 0.408 ± 0.016. In experiment [6] (setting [17]), this compound displayed a growth of 0.339 ± 0.0091.

`Clc1ccccc1CN1CCc2sccc2C1` [Ticlopidine hydrochloride]: the growth came out at 0.0758 ± 0.011 in experiment [1]; 0.0555 ± 0.015 in experiment [2] (setting [7]); 0.0438 ± 0.0013 in experiment [2] (setting [8]); 0.0705 ± 0.024 in experiment [2] (setting [9]); 0.0437 ± 0.00091 in experiment [2] (setting [10]); 0.0565 ± 0.0013 in experiment [2] (setting [11]). Further, the growth in experiment [3] (setting [12]) stood at 0.236 ± 0.03; in experiment [3] (setting [13]), 0.323 ± 0.07; in experiment [4] (setting [14]) it was 0.195 ± 0.0059; in experiment [4] (setting [15]), 0.23 ± 0.029; in experiment [5], 0.429 ± 0.015; in experiment [6] (setting [16]) it was 0.345 ± 0.085. The growth in experiment [6] (setting [17]) was found to be 0.06587 ± 0.00038.

Turning to `Cc1ccc2c(c1)c1c3n2CCNC3CCC1` (centres undefined) [Pirlindole mesylate], the growth in experiment [1] stood at 0.215 ± 0.0049; in experiment [2] (setting [7]), 0.252 ± 0.0064; in experiment [2] (setting [8]), 0.262 ± 0.0058; in experiment [2] (setting [9]) it was 0.182 ± 0.022; in experiment [2] (setting [10]) it was 0.148 ± 0.003; in experiment [2] (setting [11]), 0.165 ± 0.011. For the same compound, the growth is 0.177 ± 0.0082 in experiment [3] (setting [12]); 0.259 ± 0.028 in experiment [3] (setting [13]); 0.18 ± 0.0019 in experiment [4] (setting [14]); 0.201 ± 0.024 in experiment [4] (setting [15]); 0.485 ± 0.052 in experiment [5]; 0.397 ± 0.0065 in experiment [6] (setting [16]). Further, the growth in experiment [6] (setting [17]) stood at 0.351 ± 0.011.

With `O=C1CCC(N2C(=O)c3ccccc3C2=O)C(=O)N1` (centres undefined) [Thalidomide], the growth in experiment [1] amounted to 0.248 ± 0.0061; in experiment [2] (setting [7]) it was 0.283 ± 0.0041; in experiment [2] (setting [8]), 0.269 ± 0.014; in experiment [2] (setting [9]) it was 0.204 ± 0.012; in experiment [2] (setting [10]), 0.192 ± 0.0034; in experiment [2] (setting [11]) it was 0.135 ± 0.0057. For the same compound, the growth is 0.392 ± 0.098 in experiment [3] (setting [12]); 0.461 ± 0.035 in experiment [3] (setting [13]); 0.189 ± 0.016 in experiment [4] (setting [14]); 0.24 ± 0.052 in experiment [4] (setting [15]); 0.513 ± 0.072 in experiment [5]; 0.424 ± 0.0084 in experiment [6] (setting [16]). For the same compound, the growth in experiment [6] (setting [17]) is 0.346 ± 0.0072.
